These results are taken from PubChem BioAssay AID651903 (Broad Institute, 2012).

SMILES strings stand for the structures. About 1,100 (5%) of roughly 22,000 compounds were called active. For the sample, actives were picked, then their nearest neighbours and some compounds at random. A number with no mark means an inactive call. No stated cut-off is given here; in the data, active means activity score above about 55%; inconclusive means no clear call, values can overlap the other calls; inactive means below that.

The nature of this test: inhibitors of intracellular Trypanosoma cruzi, primary screen, cell-based, plate reader, single point, set 2 (AID 651903).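 Further: parasites and compound incubated about four days before reading; 0% = median of neutral control wells.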 Conditions: intracellular Trypanosoma cruzi in host cells, at 5.01 µM, active compounds read high.
Consider `C[C@@H]1CN([C@@H](C)CO)C(=O)c2cc(NC(=O)c3ccncc3)ccc2O[C@@H]1CN(C)S(C)(=O)=O`, for which the activity score (inhibition) was -8.16%. With `COc1ccc(CN(C)C[C@@H]2Oc3ccc(NC(=O)Nc4ccc5c(c4)OCO5)cc3CC(=O)N([C@H](C)CO)C[C@H]2C)cc1`, the activity score (inhibition) was 26.4%. Under `C[C@@H]1CN([C@H](C)CO)C(=O)c2cc(NC(=O)Nc3ccccc3)ccc2O[C@H]1CN(C)Cc1ccc(Cl)c(Cl)c1` stands -34%; under `COc1ccc(-c2cnc3c(c2)C(=O)N([C@H](C)CO)C[C@H](C)[C@H](CN(C)S(=O)(=O)c2ccccc2)O3)cc1`, 26.3%.

In the case of `C[C@@H]1CN([C@@H](C)CO)C(=O)c2cc(NC(=O)Nc3ccccc3)ccc2O[C@H]1CN(C)C(=O)Nc1ccc(F)cc1`, the activity score (inhibition) was -1.8%. In the case of `C[C@@H]1CN([C@@H](C)CO)C(=O)Cc2cc(NC(=O)Nc3ccc4c(c3)OCO4)ccc2O[C@@H]1CN(C)CC1CCCCC1` it was 78.2% (active); in that of `C[C@@H]1CN([C@H](C)CO)C(=O)Cc2cc(NC(=O)NC3CCCCC3)ccc2O[C@H]1CN(C)Cc1ccc(Cl)c(Cl)c1`, 7.26%; in that of `C[C@H](CO)N1C[C@H](C)[C@H](CN(C)C(=O)Nc2ccc3c(c2)OCO3)Oc2ncc(C#Cc3cccc(F)c3)cc2C1=O`, 25.3%.

As for `C[C@@H]1CN([C@H](C)CO)C(=O)Cc2cc(NC(=O)c3ccncc3)ccc2O[C@H]1CN(C)Cc1ccc(-c2ccccc2)cc1`, the activity score (inhibition) is 57.2% (active). In the case of `C[C@H](CO)N1C[C@H](C)[C@H](CN(C)C)Oc2ncc(/C=C/c3ccccc3)cc2C1=O` it was 71.7% (active); in that of `C[C@@H]1CN([C@H](C)CO)C(=O)Cc2cc(NC(=O)Nc3cccc4ccccc34)ccc2O[C@@H]1CN(C)Cc1ccc(C(=O)O)cc1`, -16%. Consider `C[C@H](CO)N1C[C@H](C)[C@H](CN(C)C(=O)Nc2ccccc2)Oc2c(NC(=O)Nc3ccc(C(F)(F)F)cc3)cccc2C1=O`, for which the activity score (inhibition) was 70.2% (active). Turning to `C[C@@H]1CN([C@H](C)CO)C(=O)c2cccc(NC(=O)CCCCCC(=O)Nc3ccccc3N)c2O[C@@H]1CN(C)C(=O)Nc1ccccc1`, the activity score (inhibition) is 16.9%. In the case of `C[C@@H]1CN([C@@H](C)CO)C(=O)c2cc(NS(=O)(=O)c3ccccc3)ccc2O[C@@H]1CN(C)Cc1ccc(C(=O)Nc2ccccc2N)cc1`, the activity score (inhibition) was 34.8%. Consider `Cc1noc(C)c1NC(=O)Nc1ccc2c(c1)CC(=O)N([C@@H](C)CO)C[C@H](C)[C@@H](CN(C)CC1CCCCC1)O2`, for which the activity score (inhibition) is 4.18%. For `C[C@@H]1CN([C@H](C)CO)C(=O)Cc2cc(NC(=O)Cc3ccccc3)ccc2O[C@@H]1CN(C)Cc1ccccc1`, the activity score (inhibition) is 5.2%.

Turning to `C[C@@H]1CN([C@@H](C)CO)C(=O)c2cccc(NC(=O)CCCCCC(=O)Nc3ccccc3N)c2O[C@@H]1CN(C)CC1CCCCC1`, the activity score (inhibition) was 17.2%. In the case of `C[C@@H]1CCCCO[C@H](CN(C)Cc2ccncc2)[C@@H](C)CN([C@H](C)CO)C(=O)c2cc(NC(=O)CCCN(C)C)ccc2O1` it was -8.02%; in that of `Cc1noc(C)c1S(=O)(=O)Nc1ccc2c(c1)C(=O)N([C@H](C)CO)C[C@H](C)[C@H](CN(C)S(=O)(=O)c1cn(C)cn1)OCCCC[C@@H](C)O2`, -39.1%; in that of `C[C@@H]1CN([C@@H](C)CO)C(=O)c2cc(NC(=O)Nc3ccc4c(c3)OCO4)ccc2O[C@@H]1CN(C)Cc1ccc(Oc2ccccc2)cc1`, 17.5%. As for `CNC[C@H]1Oc2ccc(NS(=O)(=O)c3ccc(F)cc3)cc2C(=O)N([C@@H](C)CO)C[C@@H]1C`, the activity score (inhibition) was -7.11%.

As for `Cc1ccc(S(=O)(=O)N(C)C[C@H]2OCCCC[C@@H](C)Oc3ccc(NS(C)(=O)=O)cc3C(=O)N([C@H](C)CO)C[C@@H]2C)cc1`, the activity score (inhibition) is 4.35%. As for `C[C@H]1CN([C@@H](C)CO)C(=O)Cc2cc(NC(=O)Cc3ccccc3)ccc2O[C@H]1CN(C)S(=O)(=O)c1ccc(Cl)cc1`, the activity score (inhibition) was 30.9%. As to `O=C(O)CCCCCCC(=O)NN=C1CCCCCC1`, the activity score (inhibition) was -26.3%. Consider `C[C@H]1CN([C@@H](C)CO)C(=O)Cc2cc(NC(=O)Cc3cn(C)c4ccccc34)ccc2O[C@@H]1CN(C)Cc1ccc(C(F)(F)F)cc1`, for which the activity score (inhibition) is 65.6% (active).

In the case of `C[C@@H]1CN([C@@H](C)CO)C(=O)CCCn2cc(nn2)CO[C@@H]1CN(C)C(=O)c1ccncc1`, the activity score (inhibition) is -21.4%. Turning to `C[C@@H]1CN([C@@H](C)CO)C(=O)Cc2cc(NC(=O)C3CCCCC3)ccc2O[C@@H]1CN(C)Cc1ccc(-c2ccccc2)cc1`, the activity score (inhibition) is 43.3%.

Consider `C[C@H]1CN([C@@H](C)CO)C(=O)c2cccc(NC(=O)C3CCCCC3)c2O[C@H]1CN(C)Cc1ccc(C(F)(F)F)cc1`, for which the activity score (inhibition) was 6.51%. Take `C[C@H](CO)N1C[C@H](C)[C@H](CN(C)C(=O)Nc2ccc(F)cc2)Oc2ncc(-c3cc4ccccc4o3)cc2C1=O`: the activity score (inhibition) is 78.2% (active). In the case of `C[C@@H]1CN([C@@H](C)CO)C(=O)c2cccc(NC(=O)c3nc4ccccc4s3)c2O[C@H]1CN(C)S(=O)(=O)c1cccs1`, the activity score (inhibition) is 28.4%. Take `C[C@H]1CN([C@@H](C)CO)C(=O)Cc2cc(NC(=O)Nc3ccc(C(F)(F)F)cc3)ccc2O[C@@H]1CN(C)S(=O)(=O)c1ccc(Cl)cc1`: the activity score (inhibition) was -15.1%. As for `C[C@H]1CN([C@@H](C)CO)C(=O)c2cccc(NS(=O)(=O)c3ccccc3)c2O[C@@H]1CN(C)C(=O)Nc1ccc(C(F)(F)F)cc1`, the activity score (inhibition) is 34.3%.

Regarding `C[C@H](CO)N1C[C@H](C)[C@@H](CN(C)S(=O)(=O)c2ccccc2)Oc2c(NS(=O)(=O)c3cn(C)cn3)cccc2C1=O`, the activity score (inhibition) is -8.44%. Turning to `C[C@H](CO)N1C[C@H](C)[C@H](CN(C)C(=O)Nc2ccc(C(F)(F)F)cc2)Oc2ccc(NC(=O)C3CC3)cc2C1=O`, the activity score (inhibition) was -9.99%. In the case of `COc1ccc(CN(C)C[C@H]2Oc3c(NC(=O)NC4CCCCC4)cccc3C(=O)N([C@@H](C)CO)C[C@@H]2C)cc1` it was -5.36%; in that of `C[C@H](CO)N1C[C@H](C)[C@H](CN(C)Cc2ccc(C(=O)Nc3ccccc3N)cc2)Oc2ccc(NC(=O)Nc3ccccc3)cc2CC1=O`, 48.5%. `C[C@H](CO)N1C[C@H](C)[C@H](CN(C)C(=O)NC2CCCC2)Oc2ncc(-c3ccc(F)cc3)cc2C1=O`: the activity score (inhibition) was 6.58%. Consider `C[C@H]1CN([C@@H](C)CO)C(=O)c2cc(NC(=O)Nc3ccc4c(c3)OCO4)ccc2O[C@@H]1CN(C)Cc1ccc(Oc2ccccc2)cc1`, for which the activity score (inhibition) was 70.1% (active). As for `C[C@@H]1CN([C@H](C)CO)C(=O)Cc2cc(NC(=O)CCCN(C)C)ccc2O[C@@H]1CN(C)Cc1ccc(Oc2ccccc2)cc1`, the activity score (inhibition) is -28.8%. Turning to `C[C@@H]1CN([C@@H](C)CO)C(=O)c2cccc(N(C)C)c2O[C@H]1CN(C)S(=O)(=O)c1cccs1`, the activity score (inhibition) was -13.3%. With `C[C@@H]1CN([C@@H](C)CO)C(=O)Cc2cc(NC(=O)C3CCCCC3)ccc2O[C@@H]1CN(C)CC1CCCCC1`, the activity score (inhibition) is -4.58%. As for `C[C@H]1CN([C@@H](C)CO)C(=O)Cc2cc(NC(=O)Cc3cn(C)c4ccccc34)ccc2O[C@H]1CN(C)Cc1ccccc1`, the activity score (inhibition) is 11.1%. In the case of `C[C@H](CO)N1C[C@H](C)[C@H](CN(C)CC2CCCCC2)Oc2ccc(NC(=O)CCCCCC(=O)Nc3ccccc3N)cc2C1=O` it was 0.222%; in that of `C[C@H]1CN([C@@H](C)CO)C(=O)Cc2cc(NS(C)(=O)=O)ccc2O[C@@H]1CN(C)S(=O)(=O)c1ccc(Cl)cc1`, 2.12%; in that of `C[C@@H]1CN([C@H](C)CO)C(=O)c2cccc(NC(=O)c3nc4ccccc4s3)c2O[C@H]1CN(C)S(=O)(=O)c1ccc(Cl)cc1`, 67.6% (active). For the compound `Cc1ccc(S(=O)(=O)N(C)C[C@H]2Oc3ccc(NC(=O)Nc4cccc5ccccc45)cc3CC(=O)N([C@H](C)CO)C[C@H]2C)cc1`, the activity score (inhibition) is 60.6% (active). For the compound `Cc1noc(C)c1NC(=O)N(C)C[C@@H]1Oc2ccc(NC(=O)Nc3ccc(C(F)(F)F)cc3)cc2C(=O)N([C@H](C)CO)C[C@@H]1C`, the activity score (inhibition) was 0.983%. As for `C[C@H](CO)N1C[C@H](C)[C@@H](CN(C)Cc2ccccc2)Oc2ccc(NC(=O)Nc3ccc4c(c3)OCO4)cc2C1=O`, the activity score (inhibition) was -2%. As for `Cc1noc(C)c1NC(=O)Nc1ccc2c(c1)C(=O)N([C@H](C)CO)C[C@H](C)[C@H](CN(C)S(=O)(=O)c1cccs1)O2`, the activity score (inhibition) is 2.68%. Regarding `C[C@@H]1CN([C@@H](C)CO)C(=O)c2cccc(NC(=O)Nc3ccc4c(c3)OCO4)c2O[C@@H]1CN(C)C(=O)Nc1ccc(F)cc1`, the activity score (inhibition) was -15.6%. Turning to `COc1ccc(S(=O)(=O)N(C)C[C@@H]2Oc3ccc(NC(=O)C4CC4)cc3CC(=O)N([C@@H](C)CO)C[C@@H]2C)cc1`, the activity score (inhibition) was -7.17%. Take `C[C@H]1CN([C@@H](C)CO)C(=O)CCCn2nncc2CO[C@H]1CN(C)Cc1cccc(C(=O)O)c1`: the activity score (inhibition) is -16.6%. Under `C[C@H](CO)N1C[C@H](C)[C@H](CN(C)S(C)(=O)=O)Oc2c(NC(=O)c3ccc(-c4nccs4)cc3)cccc2C1=O` stands 9.35%. `C[C@H](CO)N1C[C@H](C)[C@H](CN(C)S(=O)(=O)c2ccccc2)Oc2c(NC(=O)CCCCCC(=O)Nc3ccccc3N)cccc2C1=O`: the activity score (inhibition) is 58.6% (active).

As to `C[C@H]1CN([C@@H](C)CO)C(=O)c2cccc(NC(=O)c3ccc(-c4nccs4)cc3)c2O[C@@H]1CN(C)C(=O)Nc1ccc(C(F)(F)F)cc1`, the activity score (inhibition) was -8.3%.

With `C[C@@H]1CN([C@H](C)CO)C(=O)c2cc(NC(=O)c3ccncc3)ccc2O[C@H]1CN(C)Cc1ccc(Oc2ccccc2)cc1`, the activity score (inhibition) is 85.4% (active).
